SMILES strings stand for the structures. “And” between values parts separate entries of the source, which are not always exact repeats. Equal entries are not always repeated. Records with an inconclusive call do not appear. More than one record can exist for a structure, and the calls need not agree. The source made the active and inactive calls. The calls were made as follows: active = hit-call score of the fitted dose curve at least 0.9, where 1 is the maximum; inconclusive = response in the unintended direction; inactive = score below 0.9.

Sequence of Cellular tumor antigen p53 (Homo sapiens) (P04637 whole entry, looked up, the tested form may be a part): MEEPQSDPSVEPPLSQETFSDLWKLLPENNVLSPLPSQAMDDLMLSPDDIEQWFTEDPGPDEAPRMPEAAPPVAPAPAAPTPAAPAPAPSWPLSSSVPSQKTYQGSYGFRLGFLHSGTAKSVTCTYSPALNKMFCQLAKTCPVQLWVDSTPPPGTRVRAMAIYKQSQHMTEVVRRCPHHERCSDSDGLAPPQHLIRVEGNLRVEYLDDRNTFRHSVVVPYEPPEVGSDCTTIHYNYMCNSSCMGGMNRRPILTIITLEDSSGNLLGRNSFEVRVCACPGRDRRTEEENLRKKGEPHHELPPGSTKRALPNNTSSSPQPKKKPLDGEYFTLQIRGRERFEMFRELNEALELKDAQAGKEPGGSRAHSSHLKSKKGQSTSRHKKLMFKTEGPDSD

The test has as its target Cellular tumor antigen p53 (Homo sapiens) (UniProt P04637). Briefly: TOX21_p53_BLA_p2_ratio: Tox21 HCT-116 p53 Agonism Beta-lactamase Assay, Ratio, Phase 2 (AID 2283592). The text has this: TOX21_p53_BLA_p2 is a cell-based, single-readout assay that uses HCT116, a human intestinal cell line, […] in a 1536-well plate.TOX21_p53_BLA_p2_ratio is an assay readout measuring reporter gene via receptor activity and designed using inducible reporter (beta lactamase induction) detected with GAL4 b-lactamase reporter gene. The signal is derived from the ratio of cleaved (ch2) to uncleaved (ch1) reporter gene substrate used as the measure of target activity.Data from the assay component TOX21_p53_BLA_p2_ratio was analyzed into 1 assay endpoint. This assay endpoint, TOX21_p53_BLA_p2_ratio, was analyzed in the positive analysis fitting direction relative to DMSO as the negative control and baseline of activity. Using a type of inducible reporter, gain-of-signal activity can be used to understand changes in the reporter gene as they relate to the gene TP53. Furthermore, this assay endpoint can be referred to as a primary readout, because this assay has produced multiple assay endpoints and this ratio serves a reporter gene function to understand target activity. To generalize the intended target to other relatable targets, this assay endpoint is annotated to the DNA binding intended target family, where the subfamily is tumor suppressor.
Thawing Method: Place 14 mL of pre-warmed thaw medium into a 15 mL of conical tub. Remove the vial of cells to be thawed from liquid nitrogen and thaw rapidly by placing at 37C in a water bath with gentle agitation for 1-2 minutes. Decontaminate the vial by wiping with 70% ethanol before opening in a biological safety cabinet. Transfer the vial contents drop-wise into 14 mL of thaw medium in a sterile 15-mL conical tub. Centrifuge cells at 900 rpm for 4 minutes and resuspend in thaw medium. Transfer contents to the T75 tissue culture flask containing Thaw Medium and place flask in a humidified 37C/5% CO2 incubator. Switch to growth medium at first passage.Propagation Method: Aspirate medium, rinse once in DPBS, add 0.25% Trypsin/EDTA and swirl to coat the cell evenly. Add an equal volume of Growth Medium to inactivate Trypsin after 2-3 minutes incubation at 37C. Centrifuge cells at 900 rpm for 4 minutes and resuspend in growth medium. Cell should be passage or fed at least twice a week.Assay Protocol: Harvest cells from culture in growth medium and resuspend in assay medium. 2.2 Dispense 4000 cells/5 uL/well into 1536-well black/clear bottom plates using a Multidrop dispenser. After the cells were incubated at 37C for 5 hours, 23 nL of compounds dissolved in DMSO were transferred to the assay plate by a PinTool resulting in a 217-fold dilution. Incubate the plates for 16 hours at 37C, 5% CO2. Add 1 uL of 6X LiveBLAzer FRET B/G (CCF4-AM) Substrate Mixture to each well using a BioRAPTR dispenser and incubate the plates at room temperature for 2 hours. Measure fluorescence intensity at 460 and 530 nm emission and 405 nm excitation by an Envision detector. Data is expressed as the ratio of 460nm/530nm emissions. Add 4 uL of Cell-titer Glo to each well using BioRAPTR and incubate the plates at room temperature for 2 hours. Measure fluorescence intensity by a VewLux plate reader.
Turning to `CC(=O)OCCC1CCCCC1`, the outcome was inactive. For the compound `CO[Si](OC)(OC)c1ccccc1`, the outcome was inactive. The same measure, in the same setting: to `CCOC(=O)CC` belongs “inactive”; to `C=CCOCC(O)CCl` (stereo not given), “inactive”. With `CC1(C)O[C@@H]2C[C@H]3[C@@H]4C[C@H](F)C5=CC(=O)CC[C@]5(C)[C@H]4[C@@H](O)C[C@]3(C)[C@]2(C(=O)CO)O1`, the outcome was inactive. With `O=C(Oc1ccccc1)c1ccc2ccccc2c1O`, the outcome was inactive. Same read-out and setting: to `CC(=O)NS(=O)(=O)c1ccc(N)cc1` belongs “inactive”; to `CC(C)=CCC/C(C)=C\C#N`, “inactive”. `CC1=NN(c2cc(S(=O)(=O)O)ccc2Cl)C(=O)C1N=Nc1ccccc1` (stereo not given): the outcome was inactive. As to `O=C(Nc1ccccc1SSc1ccccc1NC(=O)c1ccccc1)c1ccccc1`, the AC50 (usually the midpoint of the concentration-response curve, whichever way the signal moves) is 58.3 µM (active) and 56.6 µM (active).

Turning to `CCC(Cc1ccccc1)(C(=O)c1ccc(N2CCOCC2)cc1)N(C)C` (stereo not given), the outcome was inactive. `O=C(Nc1cccc(C(F)(F)F)c1)c1cc(Br)cc(Br)c1O`: the AC50 is 181 nM (active) and 1.14 µM (active). Take `Cc1cccc(N)n1`: the outcome was inactive. Take `O=c1cc[nH]c(=S)[nH]1`: the outcome was inactive.

For `CCOC(=O)c1ccccc1C(=C1C=C(Br)C(=O)C(Br)=C1)c1cc(Br)c(O)c(Br)c1`, the AC50 is 10.2 µM (active). As for `CCc1nccnc1C`, the outcome was inactive. As to `CCCCCCCCCCCCCOP(=O)(O)O`, the outcome was inactive. Still for that read-out and setting: to `CC(=O)OC(C)C` belongs “inactive”. For `CCCNC(=O)NS(=O)(=O)c1ccc(Cl)cc1`, the outcome was inactive.

Regarding `Nc1ccc(N)c(Cl)c1`, the outcome was inactive and the AC50 is 68.3 µM (active). Consider `Cc1ccc(C(C)c2ccc(C)c(C)c2)cc1C`, for which the result was inactive. For the compound `O=C(O)c1ccccc1Nc1cccc(C(F)(F)F)c1`, the AC50 is 19.9 µM (active) and the outcome was inactive. Turning to `c1ccc(CNCc2ccccc2)cc1`, the outcome was inactive. Regarding `Nc1ccc(N=Nc2ccccc2)c(N)n1`, the AC50 was 85.6 µM (active) and 25.8 µM (active); the outcome was inactive.

Turning to `CN(C)c1ccc(C(=N)c2ccc(N(C)C)cc2)cc1`, the AC50 is 896 nM (active) and 2.2 µM (active).

On to `CC(=O)OCC(=O)[C@@]12N=C(C)O[C@@H]1C[C@H]1[C@@H]3CCC4=CC(=O)C=C[C@]4(C)[C@H]3[C@@H](O)C[C@@]12C`, for which the result was inactive.

As for `CC1=NC(C)OC1C` (stereo not given), the outcome was inactive.

Take `O=C(/C=C/C=C/c1ccc2c(c1)OCO2)N1CCCCC1`: the outcome was inactive. On to `O=C1CCCN1CCO`, for which the result was inactive.

In the case of `NC(=O)c1ccccc1O`, the outcome was inactive. `C=CC(=O)OCCOC(=O)C=C`: the result was inactive. Still for that read-out and setting: to `OC1OCCOC1O` (stereo not given) belongs “inactive”; to `CCN(CCO)c1cccc(C)c1`, “inactive”; to `O=c1[nH]nc(-c2ccc([N+](=O)[O-])o2)o1`, “inactive”. `c1ccc(-c2ccccn2)nc1`: the result was inactive.

Turning to `[Cl][Bi]([Cl])([c]1ccccc1)([c]1ccccc1)[c]1ccccc1`, the AC50 was 18.4 µM (active). Consider `O=Cc1ccc(CO)o1`, for which the outcome was inactive.

For the origin of these results see PubChem BioAssay (EPA / NIEHS).
